Most compounds without a hit are left out; they make up all but 2.7% or so of the library.
IP6K1 inhibitor – blocks human inositol hexakisphosphate kinase 1. AID 1645851. IP6K1 kinase, ADP-Glo luminescence, 2 h; hits give low values. Q92551. 140,000 compounds, 0.81% hits. activity change, % (series mostly up to about 58 µM); in the data active = activity change below about -25%; note: % is set by controls: 0 for no effect and ±100 for the full control effect
Target sequence (Q92551 whole entry, looked up): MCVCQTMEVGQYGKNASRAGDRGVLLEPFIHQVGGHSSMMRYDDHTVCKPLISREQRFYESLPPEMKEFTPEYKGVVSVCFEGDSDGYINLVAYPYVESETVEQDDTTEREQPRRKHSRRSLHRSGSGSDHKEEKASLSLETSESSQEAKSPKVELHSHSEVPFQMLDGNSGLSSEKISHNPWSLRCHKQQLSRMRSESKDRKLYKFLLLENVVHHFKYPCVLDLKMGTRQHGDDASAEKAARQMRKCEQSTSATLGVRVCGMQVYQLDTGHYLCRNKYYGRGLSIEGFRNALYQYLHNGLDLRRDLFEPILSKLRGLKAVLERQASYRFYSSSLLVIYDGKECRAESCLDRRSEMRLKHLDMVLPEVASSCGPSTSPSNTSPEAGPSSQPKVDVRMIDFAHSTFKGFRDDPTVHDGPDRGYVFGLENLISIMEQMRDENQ
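ADP-Glo luminescence measures ADP made by human IP6K1 during a 2 h RT reaction with ATP/IP6 (mix at 1.3 mM/130 uM); top library doses 57.5 and 19.1 uM final.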
KDM5B inhibitor – inhibitors of human KDM5B histone demethylase; Q9UGL1; Potency, µM (top dose mostly 57.7 µM), hits mostly inhibitors; 220,000 compounds, 2.6% hits; KDM5B demethylase, FDH-coupled NADH fluorescence (FDH is formaldehyde dehydrogenase); note: potency is the fitted concentration of half-maximal effect; 0% is about no effect; nearly all actives have a fitted effect of over 70% in size
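Compound dilutions met 200 nM (final) KDM5BΔAP for 10 min at room temperature before substrate addition. The substrate mix held 12.5 µM H3K4me3 with cofactors 25 µM α-ketoglutarate and 50 µM Fe²⁺. NADH signal gain over 30 min defined activity.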
IP6K1 conf – human IP6K1 inhibition, confirmatory | recombinant IP6K1 kinase, ADP-Glo luminescence, 2 h | 1,200 compounds, 13% hits | Potency, µM (series often up to 49 µM), for inactives: top-dose activity change, negative = inhibition, hits mostly inhibitors | AID 1645852 | shares compounds with IP6K1 inhibitor; note: potency is the fitted concentration of half-maximal effect; % is set by controls: 0 for no effect and ±100 for the full control effect; nearly all actives have a fitted effect of over 65% in size
Starred values were filed as active, the others as inactive; [ ] = remark or other dose. Unless noted, calls come from the whole dose curve; as a rule, active = well fitted inhibition curve with a large enough effect; inconclusive = small, poorly fitted or top-dose-only effect; inactive = no such curve, though single readings can be large or run the other way.

Screening Cc1[nH]c(/C=C2\C(=O)Nc3ccc(F)cc32)c(C)c1C(=O)NCCN1CCCC1 returned IP6K1 inhibitor -5.4 and IP6K1 conf 1.9%[18.9 µM].
Screening Cc1cc(OCc2nnc(SC(=O)C3CC3)n2C)cc(C)c1Cl returned KDM5B inhibitor inactive.
`CC(=O)Nc1ccc2nnc(-c3ccc(C(=O)N4CCCCCC4)cc3)n2c1` gave IP6K1 inhibitor -5.6 and KDM5B inhibitor 14.1µM*.
Cn1cncc1C(N)(c1ccc(Cl)cc1)c1ccc2c(c1)c(-c1cccc(Cl)c1)cc(=O)n2C (stereo unspecified) was read as IP6K1 inhibitor -26.1* and IP6K1 conf inconclusive.
`Cc1ccsc1-c1[nH]nc2ncc(-c3ccc(F)cc3)nc12` gave IP6K1 inhibitor 12.5 and KDM5B inhibitor inactive.
Screening CC(C)c1ccc(Nc2c(-c3ccsc3)nc3ccc(Cl)cn23)cc1 returned IP6K1 inhibitor -31.0*, KDM5B inhibitor inactive and IP6K1 conf -10.7%.
Screening CN(C)c1ccc(CN2CCC3(CC2)CC(=O)c2ccccc2O3)cc1 returned IP6K1 inhibitor 8.5 and KDM5B inhibitor inactive.
For COc1cc(OC)cc(C(=O)Nc2cc(-c3nc4ccccc4[nH]3)ccc2C)c1 the results were IP6K1 inhibitor -25.1*, KDM5B inhibitor inconclusive and IP6K1 conf 14.3%.
`O=C1Nc2ccc(I)cc2/C1=C/c1cc(Br)c(O)c(Br)c1` gave IP6K1 conf 2.91µM*.
For Cc1nn(-c2ccccc2)c2c1C(C(C)C)N(C1CN(C(=O)C3CCCC3)C1)C2=O (stereo unspecified) the results were IP6K1 inhibitor 15.7.
`Cn1cccc1CN1CCCCCNC(=O)[C@@H]2CCC[C@@H]21` gave IP6K1 inhibitor 14.6 and KDM5B inhibitor inactive.
`COc1ccc(C(=O)N[C@@H]2CCC[C@@H]2C(=O)NCCCn2cccn2)cn1` gave IP6K1 inhibitor 2.5 and KDM5B inhibitor inactive.
`CCOCCCNC(=O)c1ccc2c(c1)NC(=O)C(CS(=O)(=O)Cc1ccc(F)cc1Cl)N2` (stereo unspecified) gave IP6K1 inhibitor -42.8*, KDM5B inhibitor inconclusive and IP6K1 conf 9.3%.
CCCCCn1c(CCCNC(=O)c2ccc(Cl)cc2)nc2ccccc21 was read as IP6K1 inhibitor -39.4*, KDM5B inhibitor inactive and IP6K1 conf -7.9%.
For COCCCNC(=O)c1cc(C2CC2)nc2onc(C3CCNC3)c12 (stereo unspecified) the results were IP6K1 inhibitor 1.6 and KDM5B inhibitor inconclusive.
`Cc1ccc2nc(-c3ccccc3)cc(C(=O)OCc3ccc(-c4ccccc4)cc3)c2c1` gave KDM5B inhibitor inactive.
NC(=O)c1cc2c(nc1N1CCC3(CCCN(CC4CCC4)C3)C1)CCC2 (stereo unspecified) was read as IP6K1 inhibitor 20.5 and KDM5B inhibitor 25.1µM*.
For Cc1ccc(NC(=O)CCCc2nc(-c3ccco3)no2)cc1Cl the results were IP6K1 inhibitor 10.8 and KDM5B inhibitor inactive.
Screening COc1ccc([C@H](C)NC(=O)c2c(C)noc2-c2cc(OC)c(OC)c(OC)c2)cc1 returned IP6K1 inhibitor -0.6 and KDM5B inhibitor inconclusive.
Screening O=C(NCc1cccnc1)c1cc(-c2ccccc2F)cc2c1OCCN2Cc1cccnc1 returned IP6K1 inhibitor -27.7*, KDM5B inhibitor 28.2µM* and IP6K1 conf inconclusive.
`C1CCC(c2nc(CCOCC3CC3)no2)NC1` (stereo unspecified) gave IP6K1 inhibitor 4.8 and KDM5B inhibitor inactive.
`CCOC(=O)C1CCN([C@H]2CS(=O)(=O)C[C@@H]2S(=O)(=O)c2ccc(Cl)cc2)CC1` gave KDM5B inhibitor inactive.
Screening Cc1nc(CN2Cc3nc(N(C)c4ccccc4)ccc3OCC2=O)cs1 returned IP6K1 inhibitor 2.0 and KDM5B inhibitor inconclusive.
For O=C(Nc1ccc(F)cc1)C1CC(=O)N(Cc2ccccn2)c2nc3ccccc3n21 (stereo unspecified) the results were KDM5B inhibitor inactive.
CC1(C(=O)NC2CC2)CCCc2cnc(Nc3ccccc3)nc21 (stereo unspecified) was read as IP6K1 inhibitor 2.9 and KDM5B inhibitor inactive.
c1cc2nnc(C3CCC3)n2nc1N1CCCC1 was read as IP6K1 inhibitor -9.4 and KDM5B inhibitor inactive.
For CCOC(=O)c1cc2c(=O)n3ccccc3nc2n(Cc2ccco2)c1=NC(=O)c1cccc(C)c1 the results were IP6K1 inhibitor -35.6*, KDM5B inhibitor inconclusive and IP6K1 conf inconclusive.
`O=C(NC1CCN(CC(F)(F)F)CC1)c1ccc(-c2cccc(F)c2)nc1` gave IP6K1 inhibitor 14.5.
Screening O=C(C1CCC1)N1CCN(c2nnc3ccc(Cl)cn23)CC1 returned IP6K1 inhibitor 41.7 and KDM5B inhibitor inconclusive.
Screening CCN1CCC2(CCC1=O)CN(Cc1nc(CCOC)no1)CCN2C (stereo unspecified) returned IP6K1 inhibitor -33.2*, KDM5B inhibitor inactive and IP6K1 conf -5.5%.
O=C(c1ccc(C2SCCS2)cc1)N1CCN(Cc2ccccc2)CC1 was read as KDM5B inhibitor inactive.
`CCOC(=O)[C@@H]1CN(C(=O)NC2CCCC2)[C@H]2c3cccc(F)c3O[C@@H]12` gave IP6K1 inhibitor -5.8.
Cc1ccccc1OCC(=O)Nc1cc(C(F)(F)F)ccc1N1CCOCC1 was read as KDM5B inhibitor inactive.
`CCCc1nnc(NC(=O)C2(c3ccc(Cl)cc3)CCC2)s1` gave KDM5B inhibitor inactive.
Cn1cnc2c(F)c(Nc3ccc(Br)cc3Cl)c(C(=O)NOCCO)cc21 was read as IP6K1 inhibitor 15.1 and IP6K1 conf -12.7%.
`CCOC(=O)c1cn[nH]c1S(=O)(=O)N1CCCC1` gave KDM5B inhibitor inactive.
For CCc1nc2c(c(-c3ccc(Cl)cc3)n1)CN(Cc1ccccc1)CC2 the results were IP6K1 inhibitor 8.6 and KDM5B inhibitor inconclusive.
`COc1cccc(-c2cc3c(=O)n(CCNC(=O)c4cccc(Cl)c4)ccn3n2)c1` gave IP6K1 inhibitor -13.3 and KDM5B inhibitor inactive.
`FC(F)(F)c1ccccc1-c1nc(NCc2ccc(Cl)cc2)c2ccccc2n1` gave IP6K1 conf -1.7%.
For CCOC(=O)C1CCN(c2c(C(=O)c3ccc(OCC)cc3)cnc3ccc(OC)cc23)CC1 the results were IP6K1 inhibitor -33.2*, KDM5B inhibitor inconclusive and IP6K1 conf -3.3%.
`Cc1ccc(C(=O)Nc2nc3nc(C)cc(=O)n3[nH]2)cc1` gave IP6K1 inhibitor -26.8*, KDM5B inhibitor inactive and IP6K1 conf -18.2%.
For O=C(OCc1cccc2ccccc12)c1ccc(N2CCOCC2)nc1 the results were KDM5B inhibitor inactive.
Screening CNC(=O)c1cc(C2CC2)nc2onc(C3CCN(C(=O)c4ccccc4)CC3)c12 returned IP6K1 inhibitor -13.5.
COc1ccccc1CC(=O)N1CCCc2ncc(C(=O)Nc3cccc(C(F)(F)F)c3)cc21 was read as IP6K1 inhibitor 4.9 and KDM5B inhibitor inconclusive.
COc1ccc2c(c1)CCc1c-2n[nH]c1C(=O)N1CCc2nc3cc(-c4ccccc4)[nH]n3c(=O)c2C1 was read as IP6K1 inhibitor 0.0 and KDM5B inhibitor inconclusive.
Screening CCc1noc(Cc2c(C)nn(-c3ccccc3)c2C)n1 returned IP6K1 inhibitor -28.1*, KDM5B inhibitor inactive and IP6K1 conf -15.3%.
